ERK EGF block – EGF-driven ERK pathway inhibition. HEK293-V1b, EGF-stimulated phospho-ERK AlphaScreen. Potency, µM (top dose mostly 11.5 µM), without a hit: top-dose activity change, negative = inhibition, usual class: inhibitors. 130,000 compounds, 0.41% hits. AID 1454;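 also: plate controls were stimulated vehicle wells for no effect and unstimulated vehicle basal for full effect; nearly all actives have a fitted effect of over 55% in size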
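In this qHTS, HEK293 cells with stable type-1 vasopressin (V1b) receptor were exposed to compound at 37C for 30 min, stimulated 5 min with EGF at 25 nM, lysed, and probed for phospho-ERK by AlphaScreen.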
HTT aggregate – inhibitors of mutant huntingtin aggregate formation in PC12 cells | PC12 HttQ103-GFP aggregates, Acumen cytometry, 40 h | 220,000 compounds, 1.1% hits | Potency, µM (top dose mostly 46.1 µM), for the others: top-dose activity change, negative = inhibition, hits mostly inhibitors; also: % is scaled to controls: 0 for no effect and ±100 for the full control effect; nearly all actives have a fitted effect of over 60% in size
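PC12/HTTQ103-GFP, ecdysone-inducible; teb 100 nM; cpd qHTS titration; GFP aggregates read on laser cytometer, Ex 488/Em 500-530 nm.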
HTT cytoprotect – Huntington cell model cytoprotection by ATP luminescence | PC12 HTT-Q103 induced, cytoprotection, ATP luminescence, 40 h | Potency, µM (top dose mostly 56.4 µM), for inactives: cytoprotection (ATP increase), most hits filed as activators | 230,000 compounds, 0.14% hits; also: % of control where 0% means no effect; nearly all actives have a fitted effect of over 45% in size
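Huntington model: PC12 line, ecdysone-inducible HTTQ103 exon1–GFP, tebufenozide 100 nM. Test articles in a dose series. Endpoint luminescence from cellular ATP.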
An asterisk follows results filed as active; ? = inconclusive; / = no result given; [ ] = remark or other dose. Compounds with a hit are over-represented: about 1.4% of the library has one in this group of screens. Calls follow the shape of the dose curve; as a rule, active = well fitted curve in the direction sought with a large enough effect; inconclusive = small, poorly fitted or top-dose-only effect, or another doubt; inactive = no such curve, though single readings can be large; an effect the other way counts as inactive or inconclusive. Potency is read from the fitted curve at half-maximal effect.

SMILES | ERK EGF block | HTT aggregate | HTT cytoprotect
Cc1cc(C)nc(SCc2ccc(C(=O)N/N=C/c3cccc(O)c3O)cc2)n1 | -2% | -32% | -36%[0.074 µM]
O=C(CSc1nnc(Cn2nnc3ccccc32)o1)Nc1cccc(Cl)c1 | / | 4% | 18%
N=C(N)[C@H](N=Nc1ccccc1)C(N)=O | / | / | 9%[10 µM]
COc1ccc(-n2c(=O)c(-c3cccs3)nc3cnc(N(C)C)nc32)cc1 | / | / | 36%
CCC(C)NC(=S)N1CCN(C(c2ccccc2)c2ccccc2)CC1 (configuration not stated) | -2% | 2% | -8%[10 µM]
CCCn1c2c(c(O)c(C(=O)Nc3ncccc3O)c1=O)CCCC2 | / | 13µM* | -12%
Cc1noc(C)c1C(=O)Nc1sc(C)c(-c2ccccc2)c1C#N | / | 4% | -31%[0.074 µM]
O=C(/C=C/c1ccncc1)c1cc(Cl)ccc1O | 9%[57.5 µM] | -8%[9.22 µM] | -10%[10 µM]
O=[N+]([O-])c1ccc(O)c(/C=N\N=C2c3ccccc3-c3ccccc32)c1 | -5% | 11µM* | 26%[10 µM]
CCOc1cc(CNCCSc2nnnn2C)cc(Br)c1OCc1ccccc1F | / | -25% | -30%
O=C(Nc1cc(S(=O)(=O)N2CCCCC2)ccc1O)c1ccccc1NS(=O)(=O)c1ccc(F)cc1 | 0% | -8% | 4%[0.074 µM]
CO[C@@H]1/C=C\O[C@]2(C)Oc3c(C)c(O)c4c(O)c(c(/C=N\N5CCN(C)CC5)c(O)c4c3C2=O)NC(=O)/C(C)=C\C=C/[C@H](C)[C@H](O)[C@H](C)[C@H](O)[C@H](C)[C@H](OC(C)=O)[C@@H]1C | / | / | 0%
Cc1ccc(C(=O)Nc2ccc(Cc3ccncc3)cc2)cc1[N+](=O)[O-] | / | 13µM* | -49%
N#CC1=C(N)NC(SCC(=O)O)=C(C#N)C12CCCC2 | / | -7% | -4%
CCCCc1nc2c(c3c1CC(C)OC3)CN(CCC(C)C)CC2 (configuration not stated) | / | / | 1%[10 µM]
Nc1nc2cc(S(=O)(=O)NC3=NCCCCC3)ccc2s1 | -10%[57.5 µM] | -12%[9.22 µM] | 5%[10 µM]
Cc1ccc(NC(=O)c2ccco2)c([N+](=O)[O-])c1 | 3% | 14% | -32%
CC1Oc2ccccc2C=C1/C=C1/SC(N2CCOCC2)=NC1=O (configuration not stated) | / | 11% | -23%
O=C1c2ccccc2C(=O)C12OC2c1cccc2ccccc12 (configuration not stated) | ? | 35µM* | -5%[10 µM]
C#CCCCO/N=C1/C[C@@H](O)[C@@H](O)[C@@H]2[C@@H]3C(=O)N(C[C@@H]4CCCO4)C(=O)[C@H]3CC[C@H]12 | / | / | 3%[10 µM]
CCOC(=O)c1c(C)nc(C)c(C(=O)OCC)c1-c1ccc(OC)cc1 | -5%[57.5 µM] | 29%[9.22 µM] | 2%[10 µM]
CO[C@@H]1COC(=O)C/C=C\[C@@H](C)[C@@H]2C=C[C@H](O)[C@@H](COC(=O)CCC[C@H]1C)O2 | / | / | -15%[10 µM]
Fc1ccc(-c2nnc(CN3CCN(c4ncc(C(F)(F)F)cc4Cl)CC3)o2)cc1 | / | 13µM* | -18%[0.074 µM]
CC[n+]1ccc(/C=C/c2ccc(N(C)C)cc2)c2ccccc21 | 14µM* | ? | -58%[10 µM]
COc1ccc2cc1Oc1ccc(cc1)C[C@@H]1c3c(cc(OC)c4c3Oc3cc5c(cc3O4)CCN[C@H]5C2)CCN1C | / | / | 18%[10 µM]
SMILES | ERK EGF block | HTT aggregate | HTT cytoprotect
COc1ccc(CSc2nnnn2-c2ccccc2)cc1 | / | -5% | 9%[10 µM]
CS(=O)(=O)c1nc(-c2ccccc2)cc(C(F)(F)F)n1 | 6% | 4.5µM* | ?
CCN1C(C)=C(C(=O)OC)C(c2ccccc2)N2C(=O)[C@@]3(C(=O)OC)O[C@@]12C1C(=O)N(C)C(=O)C13 (some centres not stated) | / | / | -5%[10 µM]
COc1ccc(OC)c(S(=O)(=O)Nc2ccc(O)c3ccccc23)c1 | / | 18µM* | -26%[10 µM]
CN1/C(=C/C2CC(=O)N(c3ccc([N+](=O)[O-])cc3)C2=O)C(C)(C)c2ccccc21 (configuration not stated) | / | 3% | -23%
COc1ccc(CNc2ncnc3c2[nH]c2cc(OC)c(OC)cc23)cc1 | -6%[57.5 µM] | -9%[9.22 µM] | -24%[10 µM]
COc1cc2c3nnc(-c4ccc(F)cc4)c-3cn(Cc3cccc(F)c3)c2cc1OC | 8% | 10µM* | -23%
O=c1[nH]c(=O)c2nc(Br)n(C3OC(CO)C(O)C3O)c2[nH]1 (configuration not stated) | 22% | / | /
COc1ccc(C(NC(=O)c2cccnc2)c2cc(Cl)c3cccnc3c2O)cc1OC (configuration not stated) | / | 2.8µM* | -76%
CCOc1cccc(NC(=O)Cc2cccs2)c1 | / | -13% | -5%
Cc1ccc(CNC(=O)CCS(=O)(=O)c2cccc3nonc23)cc1 | / | -11% | 17%
CCc1ccc(CN2CCN(C(=O)c3cccc(OC)c3OC)CC2)cc1 | 8% | 7.9µM* | 5%[10 µM]
CCC(=O)NC(c1cccs1)c1cc([N+](=O)[O-])c2cccnc2c1O (configuration not stated) | -6% | ? | -89%[10 µM]
CCCc1c(OCC(O)COc2ccc3c(=O)cc(C(=O)O)oc3c2CCC)ccc(C(C)=O)c1O (configuration not stated) | / | / | -3%
O=C(c1cc(C(F)(F)F)cc(C(F)(F)F)c1)N1CCC2(CCCN(c3ncccn3)C2)CC1 | 9% | / | -53%
CCCn1c(CN(C)Cc2ccccc2)nc2c1c(=O)n(C)c(=O)n2C | 3% | 22µM* | 10%[10 µM]
Cc1cc(C)nc(SCc2ccc(F)cc2)n1 | -20% | ? | 3.2µM*
CCc1onc(C)c1C(=O)Nc1cc(C)ccc1OC | / | -3% | -12%
CCCCCCC1=Cc2cc(OC)c(OC)cc2C(C2(C(=O)OCC)CCCC2=O)O1 (configuration not stated) | / | / | -16%[10 µM]
CC(C)CN1CC[C@@]2(CCCN(C(=O)c3ccco3)C2)C1 | -3% | / | -30%
CC(C)=C[C@H]1[C@@H](C(=O)Oc2ccccc2C(C)C)C1(C)C | / | / | -7%[10 µM]
CCN(CC)C(=O)c1sc(NC(=O)Cc2cccs2)c(C#N)c1C | / | -14% | -17%[10 µM]
C=Cc1ccccn1 | / | / | -4%
O=c1c2cc(Br)ccc2nc(-c2ccc([N+](=O)[O-])cc2)n1O | -3% | 11µM* | -108%
CC(C)Nc1ncnc2c1cnn2-c1ccccc1 | 11% | -1% | -57%[10 µM]
SMILES | ERK EGF block | HTT aggregate | HTT cytoprotect
OC(CNCCC1C=Nc2ccccc21)Cn1c2ccc(Cl)cc2c2cc(Cl)ccc21 (configuration not stated) | 22µM* | -15% | -4%[10 µM]
CCOc1ccc(-c2nnc(N3CCCCC3)c3ccccc23)cc1 | / | 11µM* | -38%
Cc1ccc(NC(=O)Nc2ccnc(-c3cccnc3)n2)cc1 | -4% | ? | 3.5µM*
CN(C)C(=O)c1ccc(-c2ccc3ncnc(N(C)C)c3c2)cc1 | / | / | -15%
C[N+]1(C)CC(O)[C@H](C(=O)[O-])C1 (some centres not stated) | -15% | / | /
CN1CCN(c2ncc3nc(-c4ccccc4)c(=O)n(CCC#N)c3n2)CC1 | 9% | / | ?
NCC(=O)N[C@@H](CCCN=C(N)N)C(=O)NCC(=O)N[C@@H](CC(=O)O)C(=O)N[C@@H](CC(N)=O)C(=O)N1CC[C@@H](C(=O)O)C1 | / | / | -16%
Cc1nc(Nc2ncc(C(=O)Nc3c(C)cccc3Cl)s2)cc(N2CCN(CCO)CC2)n1 | / | ? | -87%
c1cncc(-c2nc(N3CCOCC3)c3ccccc3n2)c1 | / | 0.89µM* | -7%
CN(C)c1ccc(/C=C/C(=O)c2cc(Cl)ccc2O)cc1 | 14µM* | -17%[9.22 µM] | -1%[10 µM]
CCCCC1=CC2=C(OC(C)=O)C(=O)C(C)(OC(=O)CC)C(=O)C2=CO1 (configuration not stated) | -8% | / | -20%
COc1ccccc1Nc1ncnc2ccc(C)cc12 | / | ? | -27%
CCOC(=O)c1[nH]c(C)c(C(=O)OCC)c1C | / | 8% | 16%
Cc1noc(C)c1C(=O)N1CCC2(CCN(Cc3ccc(C#N)cc3)CC2)CC1 | 12% | / | -8%
Cn1nc(C(C)(C)C)cc1C(=O)NCc1ccc(N2CCCC2=O)cc1 | / | 1.8µM* | 21%[10 µM]
CN1CCN(c2ncc3nc(CCc4ccccc4)c(=O)n(Cc4ccc(F)cc4)c3n2)CC1 | ? | / | 18%
O=[N+]([O-])c1cccc(-c2cc3cccc[n+]3cc2-c2cccc([N+](=O)[O-])c2)c1 | 0% | -7% | /
COc1cccc(NCc2cc(=O)oc3cc(-c4ccccc4)c(O)cc23)c1 | 28µM* | 17% | -1%[10 µM]
